Bioassay records as filed in PubChem.
An excerpt weighted towards active compounds, which were near 11% of everything screened.
USP30 block = blocks human USP30 ubiquitin-rhodamine cleavage | Q70CQ3 | purified USP30, Ub-rhodamine cleavage fluorescence | 47,000 compounds, 5.3% hits | inhibition, % at 25 µM
USP28 block = human USP28 deubiquitinase inhibition. AID 1645857. purified USP28, Ub-rhodamine cleavage fluorescence, 30 min. Q96RU2. inhibition, % at 25 µM. 47,000 compounds, 3% hits
OTUD3 block = human OTUD3 deubiquitinase inhibition | Q5T2D3 | purified OTUD3, Ub-rhodamine fluorescence, 2 h | inhibition, % at 25 µM | 47,000 compounds, 0.7% hits | AID 1645858
Target sequence (Q5T2D3 whole entry, looked up): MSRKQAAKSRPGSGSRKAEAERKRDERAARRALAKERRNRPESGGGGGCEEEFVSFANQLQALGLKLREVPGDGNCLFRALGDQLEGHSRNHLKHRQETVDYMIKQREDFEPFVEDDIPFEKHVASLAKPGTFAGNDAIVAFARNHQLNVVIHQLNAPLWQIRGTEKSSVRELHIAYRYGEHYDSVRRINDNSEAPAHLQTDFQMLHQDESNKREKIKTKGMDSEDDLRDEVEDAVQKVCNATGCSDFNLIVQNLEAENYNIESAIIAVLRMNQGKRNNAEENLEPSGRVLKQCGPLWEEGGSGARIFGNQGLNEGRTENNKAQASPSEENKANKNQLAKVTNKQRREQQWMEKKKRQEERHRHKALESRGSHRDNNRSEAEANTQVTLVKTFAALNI
USP17 inh = blocks human USP17 ubiquitin-rhodamine cleavage. purified USP17, Ub-rhodamine cleavage fluorescence, 3 h. 47,000 compounds, 6.5% hits. inhibition, % at 50 µM. A8MUK1
An asterisk follows results filed as active. Cut-off read from the data, not from the text of the source: active = inhibition above about 30%; inactive = the rest.

For O=C([C@H]1CCCO1)N1CCC2(CC1)CN(c1ncccn1)c1ccccc12 the results were USP30 block 2, USP28 block 4, OTUD3 block 7 and USP17 inh -4.
Cc1cc(C(=O)Nc2ccc3c(c2)OCCO3)no1 was read as USP30 block 0, USP28 block 63*, OTUD3 block 0 and USP17 inh -5.
CC1(C)CC(=O)c2ccc(OCc3ccc([N+](=O)[O-])cc3)cc2O1 was read as USP30 block -11, USP28 block 36*, OTUD3 block 2 and USP17 inh -4.
For Cc1cncc(C2CCCN(C(=O)c3cc4nc(C)cc(C)n4n3)C2)n1 (stereo not drawn) the results were USP30 block -15, USP28 block -7, OTUD3 block -1 and USP17 inh -32.
Screening O=C(NCc1ccc2c(c1)OCO2)c1ccc(C2SCC(=O)N2Cc2ccco2)cc1 (stereo not drawn) returned USP30 block 5, USP28 block 22, OTUD3 block 19 and USP17 inh 56*.
For CC(C)CC(=O)N1CCCC(c2nc(N3CCOCC3)ncc2-c2cccnc2)C1 (stereo not drawn) the results were USP30 block 10, USP28 block -5, OTUD3 block -3 and USP17 inh -1.
For COc1ccc(NC(C)C(=O)N2CC(=O)Nc3ccccc32)cc1 (stereo not drawn) the results were USP30 block 13, USP28 block 3, OTUD3 block 3 and USP17 inh 14.
COc1ccc(CN2C(=O)CCC2(C)C(=O)NCc2ccccc2)cc1 (stereo not drawn) was read as USP30 block 6, USP28 block 5, OTUD3 block 5 and USP17 inh 5.
For COc1cccc(NC(=O)C(C)OC(=O)c2ccc(NS(=O)(=O)c3ccc(F)c(F)c3)cc2)c1 (stereo not drawn) the results were USP30 block -38, USP28 block -6, OTUD3 block -4 and USP17 inh -52.
Cc1ccc(S(=O)(=O)N2CCC(c3c(C)[nH]c4ccccc34)CC2)cc1 was read as USP30 block -28, USP28 block 3, OTUD3 block 0 and USP17 inh 10.
For O=[N+]([O-])c1ccc(C(c2ccc[nH]2)c2ccc[nH]2)cc1 the results were USP30 block -55, USP28 block -1, OTUD3 block 1 and USP17 inh 37*.
For COc1ccc(C(=O)OC(C)C(=O)NCC2CCCCC2)cc1S(=O)(=O)N1CCOCC1 (stereo not drawn) the results were USP30 block -6, USP28 block -11, OTUD3 block -5 and USP17 inh -15.
`O=C(Nc1cccc(-c2nc3cnccc3o2)c1)c1ccccc1F` gave OTUD3 block -1 and USP17 inh 44*.
`O=C(Cn1cc(C(=O)C(F)(F)F)c2ccccc21)N1CCc2ccccc21` gave USP30 block 37*, USP28 block 28, OTUD3 block 23 and USP17 inh 52*.
`Cc1cccc(NC(=O)CNc2nc(Nc3ccccc3)nc(Nc3ccccc3)n2)c1` gave USP30 block 32*, USP28 block 15 and OTUD3 block 13.
For COc1ccc2c(CNCCC3=CCCCC3)c(C(=O)O)n(Cc3ccccc3F)c2c1 the results were USP30 block 40*, USP28 block 23, OTUD3 block 11 and USP17 inh 29.
Cc1ccc(S(=O)(=O)c2nnn3c2nc(NCc2ccc(F)cc2)c2ccccc23)cc1C was read as USP30 block 22, USP28 block 10, OTUD3 block 9 and USP17 inh 12.
`Cc1cc(N2CCOCC2)n2nc(C(F)(F)F)c(-c3ccc(Cl)cc3)c2n1` gave USP30 block 0, USP28 block -9, OTUD3 block -7 and USP17 inh -6.
`COc1cc(-c2ccccc2)c(O)c(O)c1-c1ccccc1` gave USP30 block 91*, USP28 block 96*, OTUD3 block 91* and USP17 inh 99*.
Screening COc1ccc(CCn2cnc3c([nH]c4ccccc43)c2=O)cc1 returned USP30 block 96*, USP28 block 35*, OTUD3 block 11 and USP17 inh 34*.
For CCOc1ccc(CCNC(=O)c2nnc(Cc3ccc(Cl)cc3)o2)cc1OCC the results were USP30 block -1, USP28 block 29, OTUD3 block -5 and USP17 inh -8.
For COc1cc(OC)cc(C(=O)N2CCC(C(=O)Nc3ccc4c(c3)OCCO4)CC2)c1 the results were USP30 block -26, USP28 block 49*, OTUD3 block -10 and USP17 inh -13.
`CC(C(=O)NCc1ccc(F)cc1)n1cccc1C(=O)c1ccccc1` (stereo not drawn) gave USP30 block -22, USP28 block 8, OTUD3 block 74* and USP17 inh 0.
